# KB-3-1 cytotox = KB-3-1 parental cell cytotoxicity. Potency, µM (highest dose often 46.1 µM), most hits filed as cytotoxic. AID 1347075. KB-3-1 viability, CellTiter-Glo ATP luminescence, 72 h. actives 1.4% (n = 400,000); note: % is set by controls: 0 for no effect and ±100 for the full control effect; nearly all actives have a fitted effect of over 60% in size
#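 Viability of parental KB-3-1 cells, measured by CellTiter-Glo luminescence, followed a 72 h incubation at 37 °C with pinned compounds in phenol-red-free DMEM containing 10% FBS.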
# KB-V1 MDR tox = kills drug-selected multidrug resistant KB-V1 cells. Potency, µM (series often up to 46.1 µM), usual class: cytotoxic. KB-V1 MDR cells viability, CellTiter-Glo, 72 h. actives 3.4% (n = 400,000); note: % is set by controls: 0 for no effect and ±100 for the full control effect; nearly all actives have a fitted effect of over 60% in size
#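 In this primary screen, KB-V1 cells overexpressing P-gp are incubated with library compounds (lowest to highest concentration) for 72 h at 37 degrees C before a luminescent ATP viability read.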
# ATXN2 expr inh = ATXN2 expression inhibition; HEK-293 ATXN2-luciferase reporter, luminescence, 24 h; Potency, µM (titrated, usually from 57 µM), for the others: at the top dose activity change, negative = inhibition, hits mostly inhibitors; actives 0.72% (n = 360,000); note: % is set by controls: 0 for no effect and ±100 for the full control effect; nearly all actives have a fitted effect of over 55% in size
#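 qHTS (up to 57 uM final) was run with 24 h compound exposure of reporter cells at 37 °C. Each well was multiplexed: SteadyGlo luminescence measured ATXN2-luciferase expression after a fluorogenic Gly-Phe-AFC viability readout (25 uM final).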
# HT1080 IDH1KD tx = kills HT-1080 cells with IDH1 knockdown | HT-1080 IDH1 knockdown viability, ATP luminescence, 48 h | Potency, µM (doses to about 46.1 µM), inactives show at the top dose activity, negative = toxicity, hits mostly cytotoxic | actives 2% (n = 360,000) | AID 686971;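 note: 0% = DMSO wells and -100% = cell-free medium wells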
#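 Knockdown cells (IDH1KD HT-1080) received compounds 2 h after plating at 750 cells/well and were kept 48 h at 37 °C in 5% FBS RPMI. A CellTiter-Glo luminescence read gave % activity for curve fitting.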
# S2 tox = cell viability loss in ATXN counter-screen | actives 0.49% (n = 400,000) | Potency, µM (highest dose often 56.7 µM), usual class: cytotoxic | S2 cells (HEK-293 line with an ATXN2-luciferase reporter) viability, CellTiter-Fluor protease fluorescence, 24 h; note: nearly all actives have a fitted effect of over 40% in size
# HT1080NT lethal = kills 2HG-producing HT-1080-NT fibrosarcoma cells. HT-1080-NT fibrosarcoma viability, CellTiter-Glo ATP luminescence, 48 h. Potency, µM (top dose mostly 46.1 µM), inactives show at the top dose activity, negative = less viability, most hits filed as cytotoxic. actives 1.6% (n = 360,000);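 note: NT is the 2HG producing partner of a matched IDH1 knockdown line; 0% = DMSO-treated cells and -100% = media-only wells without cells; nearly all actives have a fitted effect of over 55% in size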
#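 HT-1080-NT fibrosarcoma cells (2HG-overproducing), 750 cells/well in RPMI with 5% FBS, dosed after 2 h and incubated 48 h at 37C. CellTiter-Glo luminescence normalized to DMSO and no-cell wells; concentration-response curves fitted and classed.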
# * hit, by the source's call; i = inactive; ? = inconclusive; · = not tested or not shown; [ ] = another dose, or the depositor's remark. The list is not random: actives were taken first. Their share in the collection is about 6.2%. Calls come from the whole dose curve; as a rule, active = well fitted curve in the direction sought with a large enough effect; inconclusive = small, poorly fitted or top-dose-only effect, or another doubt; inactive = no such curve, though single readings can be large; an effect the other way counts as inactive or inconclusive. Potency is the fitted concentration of half-maximal effect.
SMILES,KB-3-1 cytotox,KB-V1 MDR tox,ATXN2 expr inh,HT1080 IDH1KD tx,S2 tox,HT1080NT lethal
COc1ccc(-c2cc(CCCC(=O)NCCc3cc(OC)ccc3OC)no2)cc1,?,4.6µM*,-11%,-3%,i,0%
NS(=O)(=O)c1ccc(CCN2C(=O)/C(=C\c3ccc(Cl)cc3)SC2=S)cc1,?,18µM*,25µM*,5%,·,2%
CN(N)c1nc(C(F)(F)F)nc2ccccc12,i,i,12%,1%,i,8%
COc1ccc(NC(=O)CN(C)C(=O)c2cn(-c3ccccc3)nc2-c2ccc(Cl)cc2)cc1,?,23µM*,?,?,?,?
O=C(N/N=C/c1c[nH]c2ccccc12)c1cc(-c2ccc3ccccc3c2)n[nH]1,?,?,27%,5.8µM*,?,7.3µM*
Cc1ccc(-c2nc3c(C)cccn3c2Nc2ccccc2C)s1,i,i,1%,·,?,·
N#C/C(=C\c1cccc(Br)c1)C(=O)N1CCCCC1,?,?,-3%,16µM*,i,23µM*
Cc1ccc(Cl)cc1N1CCN(C(=O)c2cc3c(=O)[nH]c4ccccc4c3n2C)CC1,?,7.3µM*,-30%,-4%,?,?
COc1c(C)cc(Br)cc1C(=O)Nc1ccc(-c2nc3ncccc3o2)cc1,i,i,-10%,·,i,·
CCCOc1cccc(-c2nn(-c3ccccc3)cc2/C=C(\C#N)C(=O)NCCCn2ccnc2)c1,i,18µM*,-15%,-21%,i,-13%
NC(=O)c1ccccc1NC(=O)/C=C/c1ccc(Cl)cc1,i,15µM*,19%,?,i,?
Cc1ccc(-n2c(=O)c3c(c4cc(C)ccc4n3C)n(CC(=O)Nc3cc(C)cc(C)c3)c2=O)cc1,i,i,2%,·,i,·
Cc1ccc(C(C[N+](=O)[O-])c2c(N)n(C)c(=O)n(C)c2=O)cc1 (centres undefined),16µM*,?,-19%,?,?,?
CCNc1nc(OC)nc(Oc2ccc(=O)n(-c3ccccc3)n2)n1,i,i,2%,6%,?,6%
CS(=O)(=O)N1CCN(C(=O)C(Sc2ccccc2)c2ccccc2)CC1 (centres undefined),i,i,4%,-10%,i,15%
O=C(CCOCCOCCOCCOCCC(=O)Nc1c(I)cc(I)c(C(=O)O)c1I)Nc1c(I)cc(I)c(C(=O)O)c1I,·,·,6%,·,i,·
O=C(NCC(O)c1ccc([N+](=O)[O-])cc1)Nc1ccccc1 (centres undefined),i,i,7%,0%,i,-9%
CCNc1nc(C)c2cc(Br)c(=O)n(CC)c2n1,?,6.5µM*,-2%,2.1µM*,i,2.9µM*
O=C1CC(c2ccccc2)Cc2nc3ncnn3cc21 (centres undefined),?,?,-1%,?,i,11µM*
COc1ccc(OC)c(-c2cc(C3CCN(c4cc(Cl)nc(N)n4)CC3)[nH]n2)c1,7.3µM*,3.3µM*,?,?,i,-11%
COc1ccccc1N1CCN(C(=O)c2cnn(-c3ccc(C)c(C)c3)c2C2CCN(C(=O)OC(C)(C)C)CC2)CC1,21µM*,i,·,·,·,·
O=C(Nc1cc2c(cc1Cl)OCCCO2)c1ccc(F)cc1,i,16µM*,48%,1%,i,7%
NC(=O)C1CCN(C(=O)COc2ccc(S(=O)(=O)NC3CCCC3)cc2)CC1,?,?,-18%,11%,i,11%
Cc1cccc(CNC(=O)C2CCN(c3nn4cc(-c5ccc(F)cc5)nc4s3)CC2)c1,i,i,·,·,·,·
Cc1ccc2c(=O)cc(C(=O)Nc3ccc(S(=O)(=O)N(C)Cc4ccccc4)cc3)oc2c1C,i,i,-8%,·,i,·
SMILES,KB-3-1 cytotox,KB-V1 MDR tox,ATXN2 expr inh,HT1080 IDH1KD tx,S2 tox,HT1080NT lethal
COc1ccc(-c2cc(OC(=O)c3ccccc3Cl)c3c(C)oc(C)c3c(=O)c2)cc1OC,i,i,-10%,·,i,·
CN1CCN(Cc2nc3ccccc3c(=O)n2Cc2nc(-c3ccc([N+](=O)[O-])cc3)cs2)CC1,?,?,?,21µM*,?,21µM*
Cc1ccc(-c2cc3c(nn2)-c2ccccc2C3=O)cc1,i,?,3.5µM*,?,i,?
COc1ccc2cc1Oc1ccc(cc1)CC1c3c(cc(OC)c4c3Oc3cc5c(cc3O4)CCNC5C2)CCN1C (centres undefined),16µM*,?,11µM*,18µM*,8.4µM*,?
NC(Cc1ccccc1)c1csc(Nc2nncc3ccccc23)n1 (centres undefined),?,23µM*,?,?,·,?
Cc1ccc(S(=O)(=O)N(C(=O)c2ccncc2)c2ccc(OC(=O)c3ccncc3)c3ccccc23)c(C)c1,i,i,?,?,?,?
O=C(Nc1ccc(S(=O)(=O)N2CCc3ccccc32)cc1)c1ccc2c(c1)OCO2,i,5.2µM*,6%,?,i,?
Cc1ccc(S(=O)(=O)N(C)CCCC(=O)Nc2cccc3ccccc23)cc1,i,12µM*,7%,-11%,i,?
O=C(/C=C/c1ccc2c(c1)OCO2)NCCSCc1ccc(Cl)cc1,18µM*,i,-30%,-18%,i,-13%
CCCCOc1ccc(S(=O)(=O)N2CCN(c3ccccc3OCC)CC2)cc1,?,i,8%,·,i,·
COc1ccc(C(=O)c2ccc(N(C)C)cc2)c(OC)c1,5.6µM*,?,16%,2.5µM*,i,3.5µM*
CN1CCN(C(=O)C2CCC(CNS(=O)(=O)c3cccc4cccnc34)CC2)CC1 (centres undefined),i,i,7%,2%,i,0%
O=C(Nc1ccccc1N1CCOCC1)C1CCN(S(=O)(=O)c2ccc(F)cc2)CC1,i,?,6%,3%,i,3%
Cc1ccc(Cl)cc1N1CCN(C(=O)c2cnn(-c3ccc(Cl)cc3)c2C2CCNCC2)CC1,i,i,32µM*,·,·,·
O=C1Nc2ccc(Br)cc2/C1=C/C1CC=CCC1 (centres undefined),?,i,?,21µM*,?,?
CCOc1ccc(S(=O)(=O)N2CCN(C(=S)NCc3ccccc3)CC2)cc1,i,18µM*,·,-8%,i,27%
N/C(=N\OC(=O)c1ccc(Cl)c([N+](=O)[O-])c1)c1ccccn1,i,i,-1%,16µM*,i,?
O=C(/C=C/c1ccc2c(c1)OCO2)Nc1nc(-c2ccccc2)cs1,7.3µM*,?,-24%,?,?,-1%
COc1ccc(-c2noc(CN(C(=O)c3ccc(C)cc3C)C(C)C)n2)cc1,?,i,-33%,·,i,·
COC(=O)c1ccc(C2NC(c3ccc4c(c3)OCO4)=CC(c3ccccc3O)N2)cc1 (centres undefined),i,i,·,·,·,·

# Screening results as filed in PubChem BioAssay.
